# MITF TRPM1 HTS = activators of MITF-driven TRPM1 promoter reporter, primary screen, cell-based, SK-MEL-5, luciferase, single point | activation, % at 12.5 µM | SK-MEL-5 TRPM1-promoter luciferase, 24 h; % of positive control, neutral wells = 0 | 0.75% of 300,000 active;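 active = mean activation of at least 80% with every replicate also reaching 80%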;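 also: 0% = neutral control wells and 100% = parthenolide positive control wells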
# esBAF inh = Bmi1 luciferase reporter increase in mESCs, primary screen, esBAF inhibitor project, mouse ES cells, Bmi1 luciferase knock-in, single point. 2% of 350,000 active. reporter increase, % at 12.5 µM. AID 602393, 2012. 24 h; 100% = twice the neutral-well signal; in the data active = activation above about 40%;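 also: 0% = median of the plate's neutral control wells and 100% = double that signal; a rise in the Bmi1 reporter signal indicates esBAF inhibition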
# HSF-1 act = HSF-1 activators, primary screen, NIH3T3-HGL cells, MG132 stress, luminescence, single point; activation, % at 9 µM; 1.7% of 300,000 active; NIH3T3-HGL HSF-1 luciferase reporter, 8 h; 100% = twice DMSO control signal; AID 504408, 2011;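 active = mean replicate activation of at least 50% with a set share of replicates each reaching 50%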;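 also: 0% = median of the neutral control wells and 100% = twice that signal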
# Wnt bcat act = Wnt/beta-catenin pathway activators, primary screen, cell-based, plate reader, single point | 1.2% of 300,000 active | Wnt/beta-catenin reporter cell assay, activator | activation, % at 9.35 µM; in the data active = activation above about 30%, passing the limit was not always enough;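 also: 0% = neutral control wells and 100% = positive control wells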
# HSF1 inhib = HSF1 inhibitors in luciferase reporter cells, primary screen, cell-based, NIH3T3, luminescence; NIH3T3-HGL HSE-luciferase, MG132-induced, luminescence 8 h; stronger effect = lower value; activity change, negative = inhibition, % at 7.5 µM (by protocol); 0.77% of 300,000 active; AID 2098, 2009;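 active = more than half of replicate wells show activity change below -50%, luminescence cut by over half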;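 also: luciferase reports HSF-1 transcriptional activity via heat shock element; 0% = median of DMSO wells and -100% = zero luminescence signal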
# Starred values were filed as active, the others as inactive; ? = inconclusive; nt = no result given. Most compounds without a hit are left out; they make up all but 3.9% or so of the library.
SMILES,MITF TRPM1 HTS,esBAF inh,HSF-1 act,Wnt bcat act,HSF1 inhib
CC1CCC(=O)N(CCSc2ccccc2)CC1 (stereo unspecified),87*,-14,40,33*,23
COc1cc(C=O)ccc1OC(=O)c1ccc(C(C)C)cc1,4,1,-93,-1,-91*
CN(C)S(=O)(=O)Oc1cccc(C(=O)Nc2ccccc2Cl)c1,nt,72*,14,14,16
C[C@@H]1CN([C@@H](C)CO)C(=O)c2cccc(NC(=O)c3cnccn3)c2O[C@H]1CN(C)C(=O)Nc1ccc(C(F)(F)F)cc1,nt,-3,nt,nt,nt
COc1cc(OC)cc(C(=O)Oc2ccc(/C=N/Nc3nc4ccccc4s3)cc2OC)c1,0,nt,82*,41*,40
CN(C)C(=O)C[C@H]1C[C@H]2c3cc(NS(=O)(=O)c4ccccc4)ccc3O[C@H]2[C@H](CO)O1,nt,3,nt,nt,nt
Cc1ccc(NC(=S)Nc2ccc3cn[nH]c3c2)cc1,13,nt,-25,17,-14
O=C(c1ccc(COc2ccccc2[N+](=O)[O-])o1)N1CCCCCC1,43,55*,10,0,8
Cc1ccc(-c2ccc(/C=C/C(=O)c3ccccc3)o2)cc1,?,nt,76*,7,55
Cc1cc(N=NC(=O)c2ccccc2O)c2ccccc2c1O,9,nt,77*,11,24
Fc1cc(Cl)c(OCc2noc(-c3ccsc3)n2)c(Cl)c1,90*,nt,36,0,17
CO[C@H]1CN(C)C(=O)c2cc(NS(=O)(=O)c3ccc(Cl)cc3)ccc2OC[C@@H](C)N(C)C[C@@H]1C,nt,1,nt,nt,nt
COc1ccc(CNC(=S)Nc2ccccc2F)cc1,-6,10,20,-1,3
O=C1c2cccc3c(N4CCCCC4)ccc(c23)C(=O)N1CCO,59,72*,109*,53*,83
O=C(c1cccs1)c1coc2ccc(O)cc12,94*,67*,13,51*,3
N/C(=N\N=C\c1ccc(O)c(O)c1)c1nonc1N,61,65*,33,-1,22
CO[C@@H]1CN(C)C(=O)c2cc(NC(C)=O)ccc2OC[C@@H](C)N(CCc2ccccc2)C[C@H]1C,nt,5,nt,nt,nt
O=C(NC1CCCC1)C(c1ccncc1)N(C(=O)c1csnn1)c1ccccc1 (stereo unspecified),19,-4,-6,-1,2
Cc1ccc(S(=O)(=O)N(C)C[C@@H]2OCc3ccccc3-c3c(n(C)c4ccccc34)C(=O)N([C@H](C)CO)C[C@H]2C)cc1,nt,1,nt,nt,nt
CCC(C)[C@H](NC(=O)[C@@H]1Cc2ccccc2CN1)C(=O)Nc1ccc2c(c1)OCO2 (stereo partly specified),23,20,77*,4,69
CN(C)c1cccc(NC(=O)c2cccc3c(-c4ccc(F)c(F)c4)coc23)c1,nt,41*,nt,2,nt
Cc1c(C2=CCN(S(=O)(=O)c3ccc(Br)cc3)CC2)c2ccccc2n1C,13,nt,-70,nt,-60*
CO[C@@H]1CN(C)C(=O)c2cc(NC(=O)C3CCCC3)ccc2OC[C@H](C)N(C(C)=O)C[C@H]1C,nt,1,nt,nt,nt
Cc1nn(-c2ccccc2)c(C)c1C(=O)OCC(=O)Nc1ccccc1C(F)(F)F,28,46*,nt,13,nt
O=C(Nc1ccccc1NC(=O)c1ccccc1F)c1ccccc1F,nt,3,58*,-1,22
SMILES,MITF TRPM1 HTS,esBAF inh,HSF-1 act,Wnt bcat act,HSF1 inhib
COc1ccccc1NC(=O)C(=O)c1cn(CC(=O)N2CCCC2)c2ccccc12,33,72*,5,9,-2
COCCNC(=O)C[C@H]1C[C@H]2c3cc(NC(=O)COC)ccc3O[C@H]2[C@H](CO)O1,nt,-2,nt,nt,nt
CC(C)(C)c1cc(C(=O)NNC(=O)c2ccc(C(F)(F)F)cc2)no1,5,3,15,49*,-6
O=C1Nc2ccc(Br)cc2/C1=C/C(=O)c1ccccc1,nt,nt,nt,-9,nt
CCOc1ccc2[nH]c(=O)c(CN(Cc3ccc(F)cc3)C(=O)c3ccco3)cc2c1,-25,-6,75*,nt,23
COc1ccc2c(c1)CCc1c(C(=O)NCCN3CCOCC3)noc1-2,-1,nt,-6,nt,1
CCOc1cccc(C(=O)NC(=S)Nc2cccc(C)c2)c1,31,42*,49,22,31
C[C@@H]1CN([C@H](C)CO)C(=O)Cc2cc(N(C)C)ccc2O[C@@H]1CN(C)C(=O)Nc1ccc(C(F)(F)F)cc1,nt,-3,nt,nt,nt
CCOC(=O)c1ccc(NC(=O)c2cnccn2)cc1,119*,-11,14,28,13
O=C(c1cc2cc(Br)ccc2[nH]1)N1CCc2ccccc21,15,31,14,4,2
CC1(C)CC(=O)C(=Cc2cn(CCC#N)nc2-c2ccc(Cl)cc2)C(=O)C1,11,nt,6,-2,3
CCCn1cnc2cc(NC(=O)c3cccs3)ccc21,94*,55*,25,32*,0
Cc1ccc(-n2cc3c(=O)n(C)c(=O)n(C)c3c2)cc1C,48,30,-18,nt,-16
O=C(c1cnn(-c2ccccc2)c1)c1ccccc1O,43,18,32,?,13
CC12CN(C(=O)c3ccccc3Br)CC(C)(CN(C(=O)c3ccccc3Br)C1)C2=O,nt,-5,11,41*,0
COc1ccc(Cc2nnc(NC(=O)c3ccco3)s2)cc1,nt,24,5,7,4
COCCNC(=O)CSc1c2c(nc3ccc(Cl)cc13)CCCC2,-8,nt,107*,2,51
COc1ccc(S(=O)(=O)Nc2ccc3c(c2)C(=O)N([C@H](C)CO)C[C@@H](C)[C@@H](CN(C)S(=O)(=O)c2cn(C)cn2)O3)cc1,nt,-2,nt,nt,nt
C1CCC(n2nnnc2CN2CCN(C3CCCC3)CC2)CC1,-2,-5,-5,nt,0
CCOC(=O)c1cnc2c(c(C)nn2C)c1Oc1cc(Cl)cc(Cl)c1,-3,-6,2,-1,3
S=C(NCCc1ccccc1)N/N=C/C1CCCCC1,nt,nt,22,nt,21
Cc1ccc(SCc2cn3cc(Cl)ccc3n2)cc1,nt,nt,54*,35*,22
Cc1cccc(CSc2cn(CC(=O)N3CCOCC3)c3ccccc23)c1,7,84*,76*,17,46
Cc1ccc(C(c2nnnn2C2CCCC2)N2CCc3ccccc32)cc1 (stereo unspecified),34,nt,59*,0,16
COc1ccc(C(=O)NC(=S)NCc2cccnc2)cc1Br,3,nt,9,-2,6
CCOc1ncccc1C(=O)N(C)CC1COc2ccccc2O1 (stereo unspecified),9,-4,175*,nt,97

# Screens from PubChem BioAssay.
